Targets with a hit are over-represented here; the source holds about 8,800 in all. About 0.5% of all pairs of compound and target were hits. Values without a mark were called inactive.
Columns and labels:
Assay in all cases: log2 fold change, soluble protein after heating vs DMSO (PISA); higher = thermal stabilisation; K562 lysate, 10 uM; active = over 0.2 and 3.5 SD of the protein, either way, in both replicates (recomputed)
nilotinib = compound: Cc1cn(-c2cc(NC(=O)c3ccc(C)c(Nc4nccc(-c5cccnc5)n4)c3)cc(C(F)(F)F)c2)cn1 [nilotinib]
Outline: (§1)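 To prepare the extract, K562 pellets were dounce-homogenised in PBS pH 7.4 with 1 mM MgCl2, giving crude material at 1 mg/mL protein. This was treated with 10 μM compound for 30 min, then heated in aliquots for 3 min over 48°C-58°C before pooling and addition of NP-40 to 0.5% at 4°C. Centrifugation at 21,000xg for 90 min left soluble protein in the supernatant, which TMTpro 16plex LC-MS/MS quantified with equalised channel sums. Results are log-two fold changes in thermal stability compared with solvent controls, from duplicates.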

[1] = compound: Cc1nc(Nc2n[nH]c3c2CN(C(=O)N[C@H](CN(C)C)c2ccccc2)C3(C)C)c2sccc2n1
Outline: as §1

dasatinib = compound: Cc1nc(Nc2ncc(C(=O)Nc3c(C)cccc3Cl)s2)cc(N2CCN(CCO)CC2)n1 [dasatinib]
Outline: as §1

[2] = compound: Cc1ncc(-c2ccnc(Nc3ccc(S(C)(=O)=O)cc3)n2)n1C(C)C
Outline: as §1

[3] = compound: Cn1cc(-c2ccc3c(c2)CCN3C(=O)Cc2cccc(C(F)(F)F)c2)c2c(N)ncnc21
Outline: as §1

quisinostat = compound: Cn1cc(CNCC2CCN(c3ncc(C(=O)NO)cn3)CC2)c2ccccc21 [quisinostat]
Outline: as §1

tipifarnib = compound: Cn1cncc1[C@@](N)(c1ccc(Cl)cc1)c1ccc2c(c1)c(-c1cccc(Cl)c1)cc(=O)n2C [tipifarnib]
Outline: as §1

[4] = compound: NC(=O)Nc1cc(-c2cccc(F)c2)sc1C(=O)N[C@H]1CCCNC1
Outline: as §1

[5] = compound: NC(=O)c1cnc(N[C@@H]2CCCC[C@@H]2N)nc1Nc1cccc(-n2nccn2)c1
Outline: as §1

[6] = compound: NC1(c2ccc(-c3nc4ccn5c(=O)[nH]nc5c4cc3-c3ccccc3)cc2)CCC1
Outline: as §1

[7] = compound: NCC(=O)Nc1ccc(-n2nc(C(F)(F)F)cc2-c2ccc3c(ccc4ccccc43)c2)cc1
Outline: as §1

vorinostat = compound: O=C(CCCCCCC(=O)Nc1ccccc1)NO [vorinostat]
Outline: as §1

silmitasertib = compound: O=C(O)c1ccc2c(c1)nc(Nc1cccc(Cl)c1)c1ccncc12 [silmitasertib]
Outline: as §1

[8] = compound: O=C1NC(=O)C(c2cnc3ccccn23)=C1c1cn2c3c(cc(F)cc13)CN(C(=O)N1CCCCC1)CC2
Outline: as §1

entospletinib = compound: c1cn2cc(-c3ccc4cn[nH]c4c3)nc(Nc3ccc(N4CCOCC4)cc3)c2n1 [entospletinib]
Outline: as §1

UniProt Q8N201, sequence (Q8N201 whole entry, looked up): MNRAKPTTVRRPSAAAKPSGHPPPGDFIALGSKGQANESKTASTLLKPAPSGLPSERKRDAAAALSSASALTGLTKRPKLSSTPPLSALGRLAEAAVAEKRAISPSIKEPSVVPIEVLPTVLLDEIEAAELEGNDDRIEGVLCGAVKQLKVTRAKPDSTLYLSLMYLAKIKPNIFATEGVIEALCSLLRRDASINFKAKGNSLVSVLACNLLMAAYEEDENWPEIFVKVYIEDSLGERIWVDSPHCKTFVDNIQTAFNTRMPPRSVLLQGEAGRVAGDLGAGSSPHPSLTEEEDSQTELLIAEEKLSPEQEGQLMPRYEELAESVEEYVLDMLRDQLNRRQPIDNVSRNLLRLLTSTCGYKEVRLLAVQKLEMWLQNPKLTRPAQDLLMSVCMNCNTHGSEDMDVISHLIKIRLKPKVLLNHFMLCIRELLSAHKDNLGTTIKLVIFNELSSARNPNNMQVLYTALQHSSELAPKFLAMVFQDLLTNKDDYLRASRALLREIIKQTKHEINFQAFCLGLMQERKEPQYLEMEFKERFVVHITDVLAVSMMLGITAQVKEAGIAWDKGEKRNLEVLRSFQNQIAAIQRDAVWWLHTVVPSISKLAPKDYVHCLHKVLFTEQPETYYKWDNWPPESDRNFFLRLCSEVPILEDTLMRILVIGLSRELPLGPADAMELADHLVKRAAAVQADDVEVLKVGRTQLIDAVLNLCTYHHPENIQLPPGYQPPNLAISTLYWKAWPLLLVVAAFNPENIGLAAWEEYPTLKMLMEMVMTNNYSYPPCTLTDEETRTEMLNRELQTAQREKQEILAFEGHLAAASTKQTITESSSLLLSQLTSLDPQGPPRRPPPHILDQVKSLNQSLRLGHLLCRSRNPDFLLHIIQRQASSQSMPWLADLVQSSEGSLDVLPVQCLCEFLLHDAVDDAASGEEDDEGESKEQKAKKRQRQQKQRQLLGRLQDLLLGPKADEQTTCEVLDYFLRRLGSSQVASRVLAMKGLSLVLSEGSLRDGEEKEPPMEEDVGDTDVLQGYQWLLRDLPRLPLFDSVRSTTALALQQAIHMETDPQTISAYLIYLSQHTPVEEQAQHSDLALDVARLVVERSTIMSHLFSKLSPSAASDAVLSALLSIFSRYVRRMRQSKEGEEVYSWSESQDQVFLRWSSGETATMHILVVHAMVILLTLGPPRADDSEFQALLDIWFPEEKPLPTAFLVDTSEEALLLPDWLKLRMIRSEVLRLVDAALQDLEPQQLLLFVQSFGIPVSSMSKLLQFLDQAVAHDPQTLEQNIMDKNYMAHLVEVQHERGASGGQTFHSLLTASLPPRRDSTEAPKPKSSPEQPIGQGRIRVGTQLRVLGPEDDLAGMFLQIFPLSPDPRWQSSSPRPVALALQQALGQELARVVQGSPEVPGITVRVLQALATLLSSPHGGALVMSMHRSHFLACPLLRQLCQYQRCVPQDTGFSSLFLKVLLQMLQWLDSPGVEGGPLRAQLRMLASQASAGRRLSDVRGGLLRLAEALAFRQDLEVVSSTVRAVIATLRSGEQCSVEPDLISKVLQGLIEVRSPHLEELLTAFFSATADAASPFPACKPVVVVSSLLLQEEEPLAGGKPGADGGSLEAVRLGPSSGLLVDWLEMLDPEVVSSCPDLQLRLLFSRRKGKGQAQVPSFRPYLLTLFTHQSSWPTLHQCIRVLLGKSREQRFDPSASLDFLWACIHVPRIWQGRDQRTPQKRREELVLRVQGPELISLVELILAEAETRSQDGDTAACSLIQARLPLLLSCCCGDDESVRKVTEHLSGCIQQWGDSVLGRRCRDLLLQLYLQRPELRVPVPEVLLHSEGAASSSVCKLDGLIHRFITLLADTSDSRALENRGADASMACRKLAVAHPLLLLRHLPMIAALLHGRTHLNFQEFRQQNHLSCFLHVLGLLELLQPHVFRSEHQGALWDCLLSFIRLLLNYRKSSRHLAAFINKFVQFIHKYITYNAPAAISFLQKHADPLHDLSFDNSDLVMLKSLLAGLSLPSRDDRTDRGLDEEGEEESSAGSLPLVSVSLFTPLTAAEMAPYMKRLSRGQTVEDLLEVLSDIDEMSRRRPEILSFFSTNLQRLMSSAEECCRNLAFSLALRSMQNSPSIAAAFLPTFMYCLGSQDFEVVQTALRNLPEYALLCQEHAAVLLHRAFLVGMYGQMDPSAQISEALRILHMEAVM
UniProt Q9P2X3, sequence (Q9P2X3 whole entry, looked up): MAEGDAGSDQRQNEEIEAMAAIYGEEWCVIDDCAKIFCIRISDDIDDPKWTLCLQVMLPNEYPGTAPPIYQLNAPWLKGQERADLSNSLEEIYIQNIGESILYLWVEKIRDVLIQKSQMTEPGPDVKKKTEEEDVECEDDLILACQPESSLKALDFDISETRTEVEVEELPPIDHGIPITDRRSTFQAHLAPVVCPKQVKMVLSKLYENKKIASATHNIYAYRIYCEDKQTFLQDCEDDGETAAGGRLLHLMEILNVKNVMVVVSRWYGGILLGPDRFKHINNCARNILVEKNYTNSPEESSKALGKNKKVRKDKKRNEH
UniProt O15550, sequence (O15550 whole entry, looked up): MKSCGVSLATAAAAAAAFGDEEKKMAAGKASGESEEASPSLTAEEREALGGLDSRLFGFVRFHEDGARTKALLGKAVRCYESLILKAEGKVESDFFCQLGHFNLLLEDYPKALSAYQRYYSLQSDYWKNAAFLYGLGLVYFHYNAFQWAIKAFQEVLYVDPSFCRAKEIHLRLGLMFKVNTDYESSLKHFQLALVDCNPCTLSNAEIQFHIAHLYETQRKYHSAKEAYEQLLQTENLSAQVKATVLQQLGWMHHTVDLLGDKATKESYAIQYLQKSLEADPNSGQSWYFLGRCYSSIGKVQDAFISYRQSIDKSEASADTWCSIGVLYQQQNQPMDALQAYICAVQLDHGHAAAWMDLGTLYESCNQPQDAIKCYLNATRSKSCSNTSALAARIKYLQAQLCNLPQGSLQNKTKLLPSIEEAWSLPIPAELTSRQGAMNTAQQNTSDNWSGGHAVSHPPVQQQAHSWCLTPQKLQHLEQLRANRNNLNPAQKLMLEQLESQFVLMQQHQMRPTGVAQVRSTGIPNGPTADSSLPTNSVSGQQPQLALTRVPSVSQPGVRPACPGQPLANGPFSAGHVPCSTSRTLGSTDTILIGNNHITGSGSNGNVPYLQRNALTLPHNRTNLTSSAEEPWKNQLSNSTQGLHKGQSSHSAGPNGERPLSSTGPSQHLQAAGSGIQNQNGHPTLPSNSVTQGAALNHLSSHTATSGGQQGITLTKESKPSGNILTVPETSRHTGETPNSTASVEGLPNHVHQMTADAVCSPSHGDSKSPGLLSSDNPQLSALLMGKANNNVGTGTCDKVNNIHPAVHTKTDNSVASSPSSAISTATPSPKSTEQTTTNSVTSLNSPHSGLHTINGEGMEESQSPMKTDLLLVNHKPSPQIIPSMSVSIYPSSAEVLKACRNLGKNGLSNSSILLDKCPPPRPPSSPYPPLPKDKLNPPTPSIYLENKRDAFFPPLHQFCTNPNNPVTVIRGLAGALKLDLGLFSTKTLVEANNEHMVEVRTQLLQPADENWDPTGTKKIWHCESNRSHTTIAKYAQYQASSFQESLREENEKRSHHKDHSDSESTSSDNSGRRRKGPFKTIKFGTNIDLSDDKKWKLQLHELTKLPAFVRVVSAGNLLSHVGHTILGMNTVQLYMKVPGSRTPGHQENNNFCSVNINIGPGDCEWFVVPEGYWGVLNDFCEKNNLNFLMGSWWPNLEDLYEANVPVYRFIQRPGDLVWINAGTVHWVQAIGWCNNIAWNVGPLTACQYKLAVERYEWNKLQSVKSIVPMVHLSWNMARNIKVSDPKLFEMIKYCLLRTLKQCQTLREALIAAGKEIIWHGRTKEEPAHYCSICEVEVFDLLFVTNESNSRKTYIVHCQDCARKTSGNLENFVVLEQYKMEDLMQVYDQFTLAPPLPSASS
UniProt Q53GQ0, sequence (Q53GQ0 whole entry, looked up): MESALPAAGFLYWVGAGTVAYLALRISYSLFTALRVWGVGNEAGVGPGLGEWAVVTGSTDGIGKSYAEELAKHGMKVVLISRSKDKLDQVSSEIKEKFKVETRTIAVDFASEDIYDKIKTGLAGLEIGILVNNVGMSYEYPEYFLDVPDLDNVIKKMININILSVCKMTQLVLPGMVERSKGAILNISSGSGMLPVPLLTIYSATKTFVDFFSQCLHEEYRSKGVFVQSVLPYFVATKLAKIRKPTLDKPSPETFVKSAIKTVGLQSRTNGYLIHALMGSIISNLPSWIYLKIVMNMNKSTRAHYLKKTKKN
UniProt O14979, sequence (O14979 whole entry, looked up): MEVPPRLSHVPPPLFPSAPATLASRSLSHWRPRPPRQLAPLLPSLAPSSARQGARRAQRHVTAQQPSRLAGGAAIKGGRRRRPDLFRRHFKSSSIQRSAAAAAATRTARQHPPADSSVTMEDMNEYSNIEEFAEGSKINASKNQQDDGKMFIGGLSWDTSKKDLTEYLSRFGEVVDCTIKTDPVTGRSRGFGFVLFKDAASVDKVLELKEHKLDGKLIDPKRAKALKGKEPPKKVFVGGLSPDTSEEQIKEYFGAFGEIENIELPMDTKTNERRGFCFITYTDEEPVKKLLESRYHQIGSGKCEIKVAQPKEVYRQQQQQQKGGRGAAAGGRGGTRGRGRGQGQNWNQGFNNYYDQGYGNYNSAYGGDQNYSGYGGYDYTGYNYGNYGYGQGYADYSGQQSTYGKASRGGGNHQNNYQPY
UniProt Q9NWZ3, sequence (Q9NWZ3 whole entry, looked up): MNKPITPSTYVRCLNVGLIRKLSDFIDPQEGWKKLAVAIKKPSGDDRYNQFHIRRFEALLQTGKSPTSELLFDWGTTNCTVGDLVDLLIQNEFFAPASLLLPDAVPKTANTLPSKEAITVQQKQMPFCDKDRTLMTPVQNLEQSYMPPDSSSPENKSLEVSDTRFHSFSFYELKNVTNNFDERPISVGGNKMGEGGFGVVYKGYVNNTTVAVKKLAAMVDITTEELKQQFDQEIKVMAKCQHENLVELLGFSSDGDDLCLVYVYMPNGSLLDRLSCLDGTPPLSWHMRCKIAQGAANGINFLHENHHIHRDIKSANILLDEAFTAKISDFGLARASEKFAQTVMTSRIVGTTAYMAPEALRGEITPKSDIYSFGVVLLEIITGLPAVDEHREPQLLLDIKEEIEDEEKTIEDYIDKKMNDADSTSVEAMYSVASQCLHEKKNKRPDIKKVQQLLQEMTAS

Target	log2 fold change (nilotinib)	log2 fold change [1]	log2 fold change (dasatinib)	log2 fold change [2]	log2 fold change [3]	log2 fold change (quisinostat)	log2 fold change (tipifarnib)	log2 fold change [4]	log2 fold change [5]	log2 fold change [6]	log2 fold change [7]	log2 fold change (vorinostat)	log2 fold change (silmitasertib)	log2 fold change [8]	log2 fold change (entospletinib)
HDGFL2 isoform 2 (UniProt Q7Z4V5)	-0.005	-0.005	0.014	-0.021	-0.023	-0.061	0.003	0.011	-0.001	-0.02	0.02	0.117	-0.013	0.01	-0.012
HLCS (UniProt P50747)	-0.005	-0.005	0.012	-0.003	0.068	-0.022	-0.006	-0.011	0.024	0.02	-0.048	-0.054	-0.012	0.004	0.009
KARS1 (UniProt Q15046)	-0.017	-0.01	-0.031	-0.029	0.02	0.034	0.02	0.004	0.013	0.02	0.021	-0.011	0.022	-0.026	0.006
IGF2BP2 (UniProt Q9Y6M1)	-0.051	0.008	-0.055	-0.008	0.031	0.012	0.028	0.06	0.016	0.019	-0.016	-0.239 (active)	0.088	0	0.026
ISOC2 (UniProt Q96AB3)	0.012	0.022	0.026	0.091	0	-0.053	-0.017	-0.05	-0.045	-0.036	-0.064	0.304 (active)	-0.036	0	0.033
HSD17B12 (UniProt Q53GQ0)	-0.024	-0.04	0.016	0.033	0.007	0.073	-0.118	0.058	0.012	-0.045	0.025	-0.009	-0.05	-0.078	0.041
GIT1 (UniProt Q9Y2X7)	0.03	-0.062	-0.05	-0.042	0.036	-0.045	-0.086	0.035	-0.007	-0.026	-0.043	-0.32 (active)	0.009	0.006	-0.005
IMMT (UniProt C9J406)	-0.044	0.09	0.045	0.012	0.051	0.022	-0.03	0	0.023	-0.038	-0.084	0.174	0.092	-0.002	-0.172
GRB10 (UniProt Q13322)	0.053	-0.028	-0.003	0.026	0.04	-0.065	-0.058	0.008	-0.056	0.008	-0.001	-0.402 (active)	0.065	0.008	0.007
GTF2A1 (UniProt P52655)	0.024	-0.047	0.022	0.095	0.046	-0.039	0.021	-0.04	0.007	-0.012	-0.029	0.094	-0.043	0.052	0.039
GTPBP2 (UniProt Q9BX10)	0.016	-0.009	-0.023	-0.014	0.005	-0.136	-0.079	0.042	0.04	0.046	0.029	-0.289 (active)	0	-0.003	0.056
IMPACT (UniProt Q9P2X3)	0.087	-0.066	0.013	-0.687 (active)	0.04	-0.103	-0.13	0.11	0.071	0.087	0.019	-0.125	-0.096	-0.082	-0.027
HACE1 (UniProt Q8IYU2)	-0.027	0.043	-0.154	0.035	-0.084	0.061	-0.175	0.181	0.028	-0.02	0.183	-0.126	-0.002	0.084	0.012
KDM6A (UniProt O15550)	0.009	0.033	0.041	-0.009	0.015	-0.062	-0.031	0.002	-0.017	0.009	0.026	-0.299 (active)	-0.059	-0.009	-0.02
HAUS4 (UniProt Q9H6D7)	0.03	-0.05	-0.052	0.016	0.052	-0.065	-0.021	0.053	0.014	-0.012	-0.022	-0.255 (active)	0.045	-0.017	-0.018
IRAK4 (UniProt Q9NWZ3)	-0.115	0.065	0.051	-0.012	0.023	-0.066	-0.044	0.413 (active)	0.028	0	-0.031	-0.218	0.055	-0.106	0.042
HNRNPDL (UniProt O14979)	-0.208	0.036	0.016	-0.018	-0.005	0.074	-0.002	-0.062	-0.008	0.004	-0.032	0.133	-0.01	0.01	0.01
IRF2BPL (UniProt Q9H1B7)	0.001	0.005	-0.043	0.054	-0.059	0.032	-0.069	-0.01	0	0	-0.018	-0.324 (active)	0.02	0.006	-0.065
INTS1 (UniProt Q8N201)	-0.041	0.012	-0.087	0.035	0.028	-0.01	0.017	0.016	-0.038	0.011	0.014	-0.409 (active)	0.027	-0.034	0.003
IMMT (UniProt Q16891)	-0.009	0.016	-0.075	0.037	0.01	0.041	-0.005	-0.007	-0.017	-0.035	-0.005	0.056	0.033	0.016	0.017
HMBOX1 isoform 5 (UniProt Q6NT76)	0.186	-0.038	-0.034	0.078	0.024	-0.008	0.077	0.001	0.041	-0.055	0.004	0.093	0.025	0.02	-0.063

Source: the supplement of paper PMC10849652
